Source: PubChem BioAssay (National Center for Advancing Translational Sciences (NCATS))
Rows were chosen to be rich in hits. Some 8% of all compounds tested hit in one or more screens of this group.
SW480 rereplic – A quantitative high throughput screen for small molecules that induce DNA re-replication in SW480 colon adenocarcinoma cells; 1.8% of 340,000 active; SW480 DNA re-replication, Hoechst DNA content imaging, 48 h; Potency, µM (series often up to 46.1 µM), for the others: at the highest dose re-replication activation, actives largely listed as activators; further: % of control where 0% means no effect; nearly all actives have a fitted effect of over 55% in size
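Quantitative HTS format with DMSO vehicle controls; 48 hr drug incubation at 37 C, then 40 min Hoechst staining and scanning imager measurement at 405 nm excitation.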
KB-3-1 cytotox – qHTS assay for MDR1-selective chemotherapeutics: Primary screen using the parental adenocarcinoma cell KB-3-1 | KB-3-1 viability, CellTiter-Glo ATP luminescence, 72 h | Potency, µM (highest dose often 46.1 µM), hits mostly cytotoxic | 1.4% of 400,000 active; further: on the % scale 0 is the no-effect control and ±100 the full control effect; nearly all actives have a fitted effect of over 60% in size
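Cytotoxicity in the drug-sensitive parental line KB-3-1 was scored as loss of CellTiter-Glo luminescence following 72 h incubation with compound. Values come from curve fitting of normalized concentration-response data.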
HT1080-NT tox – qHTS for induction of synthetic lethality in tumor cells producing 2HG: qHTS for the HT-1080-NT fibrosarcoma cell line. Potency, µM (series often up to 46.1 µM), without a hit: at the top dose activity, negative = less viability, usual class: cytotoxic. HT-1080-NT fibrosarcoma viability, CellTiter-Glo ATP luminescence, 48 h. AID 686970, 2013. 1.6% of 360,000 active;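 further: NT is the 2HG producing partner of a matched IDH1 knockdown line; 0% = DMSO-treated cells and -100% = media-only wells without cells; nearly all actives have a fitted effect of over 55% in size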
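Viability by CellTiter-Glo luminescence after 48 h compound exposure at 37C of HT-1080-NT cells (750/well, RPMI, 5% FBS). % activity scaled between DMSO wells and medium-only wells, then curve-fitted and categorized by curve class.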
HT1080 IDH1KD tx – qHTS for induction of synthetic lethality in tumor cells producing 2HG: qHTS for the HT-1080-IDH1KD cell line. 2% of 360,000 active. Potency, µM (doses to about 46.1 µM), for inactives: at the top dose activity, negative = toxicity, hits mostly cytotoxic. HT-1080 IDH1 knockdown viability, ATP luminescence, 48 h. AID 686971, 2013;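 further: 0% = DMSO wells and -100% = cell-free medium wells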
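Viability of IDH1-knockdown HT-1080 fibrosarcoma cells was assessed by CellTiter-Glo after 48 h at 37 °C with titrated compound; concentration-effect curves were classified by fit quality and response size.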
MCF10A rereplic – A quantitative high throughput screen for small molecules that induce DNA re-replication in MCF 10a normal breast cells; AID 624296, 2012; Potency, µM (doses to about 46.1 µM), inactives show at the highest dose activity, positive = re-replication, hits mostly activators; 2.9% of 350,000 active; MCF 10A DNA re-replication, Hoechst nuclear intensity, 48 h; further: % of control where 0% means no effect; nearly all actives have a fitted effect of over 50% in size
KB-V1 MDR tox – qHTS assay for MDR1-selective chemotherapeutics: Primary screen using the drug-selected MDR subline cells KB-V1; KB-V1 MDR cells viability, CellTiter-Glo, 72 h; Potency, µM (series often up to 46.1 µM), hits mostly cytotoxic; 3.4% of 400,000 active; further: on the % scale 0 is the no-effect control and ±100 the full control effect; nearly all actives have a fitted effect of over 60% in size
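Following 72 h at 37 degrees C with compound, KB-V1 cell viability was read by CellTiter-Glo luminescence, medium being phenol-red-free DMEM plus 10% FBS; concentration-response parameters came from normalized, curve-fitted qHTS data.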
* = called active by the depositor; ! = not confirmed by another sample; [ ] = another dose, or the depositor's remark. The call rests on the fitted dose curve; in most records, active means well fitted curve in the direction sought with a large enough effect; inconclusive means small, poorly fitted or top-dose-only effect, or another doubt; inactive means no such curve, though single readings can be large; an effect the other way counts as inactive or inconclusive. Potency means the concentration at half of the fitted maximal effect.

NCCCCCc1nnc(SCc2ccc(F)cc2)o1 was read as KB-3-1 cytotox inactive and KB-V1 MDR tox inactive.
For Cc1cc(NC(=O)c2cccc(S(=O)(=O)N3c4ccccc4CC3C)c2)no1 (stereo not given) the results were SW480 rereplic inconclusive, KB-3-1 cytotox inactive, HT1080-NT tox inconclusive, HT1080 IDH1KD tx inconclusive, MCF10A rereplic 14.1% and KB-V1 MDR tox inactive.
For O=C(N/N=C/c1ccc([N+](=O)[O-])o1)c1ccccc1NS(=O)(=O)c1cccs1 the results were SW480 rereplic inconclusive, KB-3-1 cytotox inconclusive, HT1080-NT tox inconclusive, HT1080 IDH1KD tx inconclusive, MCF10A rereplic 18.4µM* and KB-V1 MDR tox inactive.
`Cc1ccc(S(=O)(=O)N(C)Cc2ccc(C(=O)NN=C(CC(C)C)CC(C)C)cc2)cc1` gave SW480 rereplic inconclusive, KB-3-1 cytotox inconclusive, HT1080-NT tox 4.6%, HT1080 IDH1KD tx -21.2%, MCF10A rereplic 15.6% and KB-V1 MDR tox 2.31µM*.
`CCOc1ccc(CN2C(=O)c3ccccc3C2C(=O)NC(C)CC)cc1OC` (stereo not given) gave SW480 rereplic 0.7%, KB-3-1 cytotox inactive, HT1080-NT tox 0.0%, HT1080 IDH1KD tx 10.8%, MCF10A rereplic 7.0% and KB-V1 MDR tox inactive.
For CSCCOC(=O)c1[nH]c2c(c1C)C(=O)CC(c1ccco1)C2 (stereo not given) the results were SW480 rereplic 1.3µM*, KB-3-1 cytotox 1.16µM*, HT1080-NT tox inconclusive, HT1080 IDH1KD tx 2.31µM*, MCF10A rereplic inconclusive and KB-V1 MDR tox inconclusive.
`O=c1c2ccccc2nc(/C=C/c2ccc([N+](=O)[O-])o2)n1CCCO` gave SW480 rereplic 4.47µM*, KB-3-1 cytotox 5.8µM*, HT1080-NT tox 2.91µM*, HT1080 IDH1KD tx 2.91µM*, MCF10A rereplic 4.47µM* and KB-V1 MDR tox inconclusive.
Screening Cc1sc2c(c1C)c(=O)n(-c1cccc(C(F)(F)F)c1)c(=O)n2Cc1ccc(F)cc1 returned KB-3-1 cytotox inactive and KB-V1 MDR tox inactive.
O=C(NC(=S)Nc1ccc2ncccc2c1)c1ccccc1 was read as SW480 rereplic -6.0%, KB-3-1 cytotox inconclusive, HT1080-NT tox 0.0%, HT1080 IDH1KD tx -12.8%, MCF10A rereplic 9.6% and KB-V1 MDR tox inactive.
Brc1ccccc1-c1nnc(SCc2nc3ccccc3s2)o1 was read as SW480 rereplic 10.2%, KB-3-1 cytotox inactive, HT1080-NT tox -17.4%, HT1080 IDH1KD tx -6.8%, MCF10A rereplic 9.2µM* and KB-V1 MDR tox inactive.
`Cc1ccc(NC(=S)N(CCN(C)C)Cc2cc3cc(C)ccc3[nH]c2=O)cc1` gave SW480 rereplic -4.4%, KB-3-1 cytotox inactive, HT1080-NT tox -10.3%, HT1080 IDH1KD tx -17.1%, MCF10A rereplic 8.2% and KB-V1 MDR tox 23.1µM*.
Screening COc1cc(CN2CCN(c3cccc(Cl)c3)CC2)cc(OC)c1OC returned SW480 rereplic 16.4µM*, KB-3-1 cytotox 3.66µM*, HT1080-NT tox 8.91µM*, HT1080 IDH1KD tx 7.08µM*, MCF10A rereplic 16.4µM* and KB-V1 MDR tox 2.31µM*.
`COc1ccc(-c2csc(C(C)(O)c3ccccc3)n2)cc1OC` (stereo not given) gave KB-3-1 cytotox inconclusive, HT1080-NT tox -2.4%, HT1080 IDH1KD tx 1.5% and KB-V1 MDR tox 23.1µM*.
`COc1cc(-c2noc(C)c2C#Cc2ccsc2)cc(OC)c1OC` gave SW480 rereplic inconclusive, KB-3-1 cytotox inconclusive, HT1080-NT tox inconclusive, HT1080 IDH1KD tx 0.517µM*, MCF10A rereplic inconclusive and KB-V1 MDR tox 3.26µM*!.
`CCOC(=O)C1CCCN(C(=O)Cc2ccc(OC)c(OC)c2)CC1` (stereo not given) gave KB-3-1 cytotox inconclusive, HT1080-NT tox 11.8%, HT1080 IDH1KD tx 2.9% and KB-V1 MDR tox 20.6µM*.
For OC(COc1ccc2cc(Br)ccc2c1)CN1CCCC1 (stereo not given) the results were SW480 rereplic inconclusive, KB-3-1 cytotox inconclusive, HT1080-NT tox -28.7%[9.24 µM], HT1080 IDH1KD tx 12.6µM*, MCF10A rereplic inconclusive and KB-V1 MDR tox inconclusive.
Screening CCOC(=O)c1[nH]c2ccccc2c1NC(=O)c1ccccc1F returned KB-3-1 cytotox inactive and KB-V1 MDR tox inactive.
For O=C(Cn1ncc(Cl)c(Cl)c1=O)NCC1CCCCC1 the results were SW480 rereplic inconclusive, KB-3-1 cytotox 14.6µM*, HT1080-NT tox inconclusive, HT1080 IDH1KD tx inconclusive, MCF10A rereplic 5.8µM* and KB-V1 MDR tox inactive.
CN(Cc1ccccc1)S(=O)(=O)c1ccc(Cl)c(C(=O)N2CCC2)c1 was read as SW480 rereplic 1.9%, KB-3-1 cytotox inactive, HT1080-NT tox -2.9%, HT1080 IDH1KD tx -1.5%, MCF10A rereplic 18.4% and KB-V1 MDR tox 16.4µM*.
`Cc1c(C(=O)OCc2ccccc2)[nH]c2c1C(=O)CC(c1ccco1)C2` (stereo not given) gave SW480 rereplic inconclusive, KB-3-1 cytotox 0.581µM*, HT1080-NT tox inconclusive, HT1080 IDH1KD tx 1.3µM*, MCF10A rereplic inconclusive and KB-V1 MDR tox inconclusive.
For CC(Sc1ncc(S(=O)(=O)c2ccc(C(C)C)cc2)c(N)n1)C(=O)Nc1ccccc1 (stereo not given) the results were KB-3-1 cytotox inconclusive and KB-V1 MDR tox inactive.
`Cc1ccsc1C(=O)C1CCCN(Cc2cccn2-c2ccc(Cl)cn2)C1` (stereo not given) gave SW480 rereplic 18.4µM*, KB-3-1 cytotox inactive, HT1080-NT tox inconclusive, HT1080 IDH1KD tx inconclusive, MCF10A rereplic inconclusive and KB-V1 MDR tox inconclusive.
`Cn1cccc1C1C=C(c2ccc(C(C)(C)C)cc2)Nc2ncnn21` (stereo not given) gave SW480 rereplic inconclusive, KB-3-1 cytotox inconclusive, HT1080-NT tox -3.1%, HT1080 IDH1KD tx -9.9%, MCF10A rereplic inconclusive and KB-V1 MDR tox 16.4µM*.
CCOC(=O)C1=C(CC)Nc2ccccc2N=C1NC(=O)Nc1ccc(Cl)c(Cl)c1 was read as SW480 rereplic inconclusive, KB-3-1 cytotox inconclusive, HT1080-NT tox inconclusive, HT1080 IDH1KD tx inconclusive, MCF10A rereplic 6.51µM* and KB-V1 MDR tox inactive.
Screening CC(=O)NC1=C(NC2CCS(=O)(=O)C2)C(=O)c2ccccc2C1=O (stereo not given) returned SW480 rereplic 18.4µM*, KB-3-1 cytotox inconclusive, HT1080-NT tox -10.1%, HT1080 IDH1KD tx -9.4%, MCF10A rereplic inconclusive and KB-V1 MDR tox inactive.
